Values joined by “and” are separate entries in the source; they are usually repeats but may differ in a detail not shown here. Equal entries are not always repeated. The whole screen tested about 5,500 compounds, of which about 2,000 (36%) were called active. Inconclusive results (about 18%) are left out. Cut-off read from the data, not from the text of the source: active = normalized growth mostly below about 0.91 (no sharp cut-off); inconclusive = no clear call, values can overlap the other calls; inactive = mostly above about 0.92. The list shows a part of the results.
Test: chemical genetic growth profiling, strain panel (AID 1159580);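 note: tested at 20 µM; growth read once vehicle control cultures reached saturation at 30 °C; 1 = growth at the plate median or of vehicle wells; lower values mean less growth of the strain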
Details: S. cerevisiae deletion strains, growth OD

Measured: normalized growth

CC(=O)O[C@H]1CC[C@@]2(C)C(=CCC3C2CC[C@@]2(C)C3CC[C@@H]2C(C)CCCC(C)C)C1 (stereo partly drawn)
inactive: locus YAL021C, strain ccr4, stronger effect = lower value 1 | locus YAL026C, strain drs2, stronger effect = lower value 1 | locus YAL030W, strain snc1, stronger effect = lower value 0.985 | locus YBL061C, strain skt5, stronger effect = lower value 0.994 | locus YBR009C, strain hhf1, stronger effect = lower value 0.994 | locus YBR021W, strain FUR4, stronger effect = lower value 0.996 | locus YBR023C, strain chs3, stronger effect = lower value 0.998 | locus YBR171W, strain sec66, stronger effect = lower value 0.976 | locus YBR229C, strain ROT2, stronger effect = lower value 1.01 | locus YBR231C, strain swc5, stronger effect = lower value 0.988 | locus YBR279W, strain paf1, stronger effect = lower value 0.997 | locus YCL011C, strain gbp2, stronger effect = lower value 0.992 | locus YCL016C, strain dcc1, stronger effect = lower value 1.01 | locus YCL029C, strain bik1, stronger effect = lower value 1.02 | locus YCL061C, strain MRC1, stronger effect = lower value 0.988 | locus YCL069W, strain vba3, stronger effect = lower value 0.998 | locus YCR088W, strain abp1, stronger effect = lower value 0.988 | locus YDL005C, strain med2, stronger effect = lower value 0.981 | locus YDL035C, strain GPR1, stronger effect = lower value 1.03 | locus YDL040C, strain nat1, stronger effect = lower value 0.975 | locus YDL074C, strain BRE1, stronger effect = lower value 1.04 | locus YDL101C, strain DUN1, stronger effect = lower value 1.01 | locus YDL134C, strain PPH21, stronger effect = lower value 1.02 | locus YDL185W, strain tfp1, stronger effect = lower value 1.03 | locus YDL192W, strain arf1, stronger effect = lower value 1.05 | locus YDR001C, strain nth1, stronger effect = lower value 0.993 | locus YDR069C, strain doa4, stronger effect = lower value 0.987 | locus YDR101C, strain arx1, stronger effect = lower value 1.02 | locus YDR137W, strain rgp1, stronger effect = lower value 1.01 | locus YDR159W, strain sac3, stronger effect = lower value 0.993 | locus YDR162C, strain NBP2, stronger effect = lower value 1.02 | locus YDR195W, strain ref2 0.943 | locus YDR297W, strain sur2, stronger effect = lower value 0.99 | locus YDR318W, strain mcm21, stronger effect = lower value 1.03 | locus YDR334W, strain swr1, stronger effect = lower value 0.988 | locus YDR335W, strain msn5, stronger effect = lower value 1 | locus YDR388W, stronger effect = lower value 1.03 | locus YDR392W, strain spt3, stronger effect = lower value 0.958 | locus YDR502C, strain sam2, stronger effect = lower value 1.02 | locus YEL003W, strain gim4, stronger effect = lower value 0.988 | locus YEL037C, strain rad23, stronger effect = lower value 0.996 | locus YEL061C, strain CIN8 (second series), stronger effect = lower value 0.992 | locus YEL061C, strain CIN8, stronger effect = lower value 1.01 | locus YER015W, strain faa2, stronger effect = lower value 0.995 | locus YER016W, strain bim1, stronger effect = lower value 0.994 | locus YER110C, stronger effect = lower value 1.03 | locus YER111C, strain swi4, stronger effect = lower value 0.979 | locus YER155C, strain BEM2 (second series), stronger effect = lower value 0.97 | locus YER155C, strain BEM2, stronger effect = lower value 0.992 | locus YER167W, strain BCK2, stronger effect = lower value 1.02 | locus YFR010W, strain ubp6, stronger effect = lower value 0.986 | locus YGL078C, strain dbp3, stronger effect = lower value 1.02 | locus YGL086W, strain mad1, stronger effect = lower value 1.01 | locus YGL167C, strain pmr1, stronger effect = lower value 0.989 | locus YGL173C, strain kem1, stronger effect = lower value 0.99 | locus YGL227W, strain vid30, stronger effect = lower value 0.978 | locus YGL240W, strain doc1, stronger effect = lower value 0.969 | locus YGL248W, strain PDE1, stronger effect = lower value 1.02 | locus YGL253W, strain hxk2, stronger effect = lower value 0.995 | locus YGR078C, strain PAC10, stronger effect = lower value 1.03 | locus YGR135W, strain pre9, stronger effect = lower value 1.02 | locus YGR252W, strain gcn5, stronger effect = lower value 1.03 | locus YHR013C, strain ard1, stronger effect = lower value 0.997 | locus YHR027C, strain rpn1, stronger effect = lower value 0.997 | locus YHR030C, strain SLT2, stronger effect = lower value 1.01 and 0.967 | locus YHR079C, strain IRE1 (second series), stronger effect = lower value 1.02 | locus YHR079C, strain IRE1, stronger effect = lower value 0.974 | locus YHR094C, strain hxt1, stronger effect = lower value 1.01 | locus YHR129C, strain ARP1, stronger effect = lower value 1.02 | locus YHR142W, strain chs7, stronger effect = lower value 1.01 | locus YHR200W, strain rpn10, stronger effect = lower value 1.03 | locus YIL066C, strain RNR3, stronger effect = lower value 1.04 | locus YIL073C, strain SPO22, stronger effect = lower value 1.1 | locus YIL125W, strain kgd1, stronger effect = lower value 1.01 | locus YIR030C, strain dcg1, stronger effect = lower value 1.02 | locus YJL092W, strain hpr5, stronger effect = lower value 0.998 | locus YJL095W, strain BCK1 (second series), stronger effect = lower value 1.01 | locus YJL095W, strain BCK1, stronger effect = lower value 1.03 and 0.973 | locus YJL115W, strain asf1, stronger effect = lower value 1 | locus YJL129C, strain trk1, stronger effect = lower value 0.998 | locus YJL134W, strain LCB3, stronger effect = lower value 1.01 | locus YJL154C, strain vps35, stronger effect = lower value 1 | locus YJL164C, strain tpk1, stronger effect = lower value 1.01 | locus YJL166W, strain qcr8, stronger effect = lower value 0.993 | locus YJL168C, strain set2, stronger effect = lower value 1.02 | locus YJL187C, strain SWE1 (second series), stronger effect = lower value 1.02 | locus YJL187C, strain SWE1, stronger effect = lower value 0.997 | locus YJR043C, strain POL32, stronger effect = lower value 1.03

— PubChem BioAssay AID1159580 (chemical genetic matrix, 2015)
